# aSyn 5UTR act: Activators working through SNCA 5'UTR binding (MLPCN). AID 1814. actives 7.1% (n = 300,000). activity score, % (tested at 7.5 µM), hits read low. alpha-synuclein 5'UTR reporter, activators screen; in the data active = activity score below about -60%
# * hit, by the source's call. These entries were drawn from the full list.
SMILES,aSyn 5UTR act
CCn1nc(C(=O)OCC(=O)Nc2nc(-c3ccc(OC)cc3)cs2)c2ccccc2c1=O,-116*
Cc1ccc(N=Cc2sc(O)c3ccccc23)cc1,-237*
O=C(/C=C/c1ccco1)NC(=S)Nc1ccccc1O,-121*
COc1cccc2c1C(=O)c1c(O)c3c(c(O)c1C2=O)C[C@](O)(C(C)=O)C[C@H]3O[C@@H]1C[C@@H](N)[C@@H](O)[C@@H](C)O1,111
CCc1nnc(NC(=O)c2ccc3c(c2)C(=O)N(C(C)(C)C)C3=O)s1,-145*
Cc1cc(O)ccc1N/C=C(\C#N)c1nc2ccccc2o1,-141*
O=C1CN(c2ccccc2)C(=S)N1C(=O)c1ccc(Br)cc1,-150*
O=C(COc1ccc(Br)cc1Br)NC(=O)NC1CCCC1,-237*
Clc1ccc(/C=N/NC(=Nc2ccccc2)c2ccccn2)c(Cl)c1,-82*
O=[N+]([O-])c1ccccc1OCCCn1cnc2ccccc21,-100*
Cc1ccc(-c2cc(C(=O)N3CCCc4ccccc43)no2)cc1,-150*
Cc1ccc2oc(-c3ccc(NC(=O)c4ccc5c(c4)OCO5)cc3)nc2c1,-105*
Cc1ccc2nc(-c3ccc(NC(=S)NCCC(C)C)cc3)sc2c1,-192*
CN(C)c1ccc(/C=C/c2ccc3ccccc3n2)cc1,89
CC(=O)N1CCC(=NNc2nc3ccccc3[nH]2)CC1,-66*
COc1cccc(N/C=C/C(=O)c2ccc(OC)c(OC)c2)c1,-97*
CC(C)(C)c1ccc(C(=O)c2c[nH]c(C(=O)O)c2)cc1,-102*
CCCCOC(=O)c1ccc(NC(=O)c2c(Cl)ccc(Cl)c2OC)cc1,-66*
Cc1cc(C)n(-c2nnc(NC34CC5CC(CC(C5)C3)C4)nn2)n1,-172*
Cc1csc(N/N=C/c2ccccc2F)n1,-200*
C/C(CC(=O)Nc1ccc(OCc2ccccc2)cc1)=N\NC(=O)C(=O)Nc1ccc(C)c(Cl)c1,-69*
CC(=O)CN1Cc2ccccc2/C1=N\C(=O)Nc1ccccc1,-73*
CC(=O)c1cnc2cc(-c3cccc(Br)c3)nn2c1C,-213*
COCCCOc1ccnc(CS(=O)c2nc3ccccc3[nH]2)c1C (centres undefined),-111*
O=C(N/N=C/c1cccnc1)c1cccs1,-82*
SMILES,aSyn 5UTR act
O=C(CSc1ccccc1)NCc1ccccc1,-69*
COc1ccc2oc(C(=O)c3ccccc3)c(N)c2c1,-174*
Nc1[nH]n2c(=O)cc(-c3ccccc3)nc2c1N=Nc1ccccc1,68
COc1cccc(C(=O)/C=C/Nc2ccc(NC(C)=O)cc2)c1,-125*
CCc1ccc(NC(=O)C(=S)NC2CCCCC2)cc1,-177*
CCOC(=O)c1sc(NC(=S)NC(=O)CC(C)C)cc1C,-102*
Cn1cnc2cc(NCc3ccc(Cl)cc3)ccc21,-101*
Cc1cccc(NC(=O)Cn2c(/C=C/c3ccccc3)nc3ccccc32)c1,-123*
COc1ccc(O)c(/C=C(\C#N)C(=O)Nc2cccnc2)c1,-80*
Cc1ccc2[nH]c(SCC(=O)N3CCOCC3)nc2c1C,-110*
CCOC(=O)c1cn[nH]c1NC(=S)Nc1ccc(Cl)cc1,-66*
O=[N+]([O-])c1cccc(/C=N/N2CCN(c3ccccn3)CC2)c1,-99*
CCCN(CCC)CCCNC(=S)Nc1ccc2nc(N3CCCC3)cc(C)c2c1,-72*
O=S(=O)(Nc1cc(Sc2cccc3cccnc23)c(O)c2ccccc12)c1ccccc1,-139*
COCCCNc1nc(N)c([N+](=O)[O-])c(NC2CCCCC2)n1,90
CCc1cccc2c1NC(=O)C21N2CCCC2C(C(=O)c2ccc3ccccc3c2)C12C(=O)Nc1ccccc12 (centres undefined),-97*
COc1ccc(NC(=O)c2cc([N+](=O)[O-])ccc2O)cc1,85
CCc1cc2c(=O)n(-c3ccccc3)cnc2s1,-96*
c1ccc(OCCCc2nc(-c3ccccn3)no2)cc1,-85*
Cc1ccc(Oc2ccc(/C=N/O)cn2)cc1,-83*
CC(C)C(=O)Nc1ccc2nn(-c3ccc(F)cc3)nc2c1,-71*
Cc1ccc(-c2nc(N/N=C/c3cccnc3)c3ccccc3n2)cc1,-258*
COc1ccc(-c2cc(C(=O)Nc3ccc(C)c(N)c3)c3ccccc3n2)cc1,-82*
Clc1ccc(/C=N/Nc2ncnc3ccccc23)cc1Cl,-318*
CC(C)Cc1nnc(NC(=O)Nc2ccccc2)s1,-115*
SMILES,aSyn 5UTR act
Cc1cc(N)n(-c2ccc3ccccc3c2)n1,-119*
CN(C)c1ccc(N=Nc2ccc(S(N)(=O)=O)cc2)cc1,-96*
O=C(c1noc2c1CCc1ccccc1-2)N1CCOCC1,-72*
Cc1ccc(NC(=O)c2cc(-c3ccccc3O)n[nH]2)cc1Cl,-110*
Cc1cc2oc(=O)cc(CN3CCC(C)CC3)c2c(C)c1Cl,-88*
c1ccc(N2CCN(c3cnc4ccccc4n3)CC2)cc1,-77*
CCCc1cc(C(=O)NCc2cccs2)no1,-141*
C/C(=N\NC(=O)c1cc(-c2cccnc2)nc2ccccc12)c1ccc(O)cc1O,105
Nc1c(Cl)cc(C2=NCCn3c2c2ccc([N+](=O)[O-])cc2[n+]3[O-])cc1Cl,61
CN[C@H]1CCc2cc(OC)c(OC)c(OC)c2-c2ccc(N(C)CC(OC)OC)c(=O)cc21,70
CCOC(=O)c1c(C)[nH]c(N=Nc2ccccc2Cl)c1C,-119*
Cc1nc(NC(=O)C(C)Oc2cccc(Cl)c2)sc1C(=O)N(C)C (centres undefined),-65*

# Source: PubChem
